Lassa entry inh: inhibitors of Lassa virus binding or cell entry. AID 540256. Potency, µM (top dose mostly 37.9 µM), for inactives: at the top dose activity change, negative = inhibition, most hits filed as inhibitors. 300,000 compounds, 1.2% hits. Lassa virus pseudotype entry inhibition, cell reporter; calls by dose curve; tested in HEK293 cells; note: potency is the fitted concentration of half-maximal effect; % is set by controls: 0 for no effect and ±100 for the full control effect; nearly all actives have a fitted effect of over 50% in size
Cycloheximide cs: counter-screen for Shiga toxin inhibitors: cycloheximide protein synthesis inhibition | 300,000 compounds, 12% hits | cell reporter, cycloheximide protein synthesis inhibition counterscreen | max response, %; in the data active = max response mostly above about 13%, no sharp cut-off; inactive = mostly below about 14%; note: read at 38.3 µM for the half of the compounds with a filed dose; 0% is about no effect
Marburg entry inh: inhibitors of Marburg virus binding or cell entry. Marburg virus pseudotyped entry inhibition, cell reporter. Potency, µM (highest dose often 37.8 µM), inactives show at the highest dose activity change, negative = inhibition, actives largely listed as inhibitors. 300,000 compounds, 1.8% hits. AID 540276; calls by dose curve; tested in HEK293 cells; note: potency is the fitted concentration of half-maximal effect; % is set by controls: 0 for no effect and ±100 for the full control effect
Shiga toxin inh: Shiga toxin inhibition; Vero cells, Shiga toxin protein synthesis inhibition reporter; inhibition, % at 38.7 µM; 290,000 compounds, 9.2% hits; in the data active = inhibition mostly above about 28%, no sharp cut-off; inactive = mostly below about 43%; note: 0% is about no effect
AMA1-RON2 inh: disrupts binding of P. falciparum AMA1 to RON2. AlphaScreen AMA1-biotinylated RON2 peptide binding. AID 720542. 360,000 compounds, 0.2% hits. Potency, µM (titrated, usually from 58.2 µM), for inactives: top-dose activity change, negative = inhibition, most hits filed as inhibitors; active = well fitted inhibition curve with a large enough effect; inconclusive = small, poorly fitted or top-dose-only effect; inactive = no such curve, though single readings can be large or run the other way;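 note: potency is the fitted concentration of half-maximal effect; 0% = vehicle wells and -100% = peptide control; nearly all actives have a fitted effect of over 45% in size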
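AMA1 (3D7) with his tag at 25 nM final met compounds first, then biotinylated RON2 peptide at 25 nM; detection used donor plus acceptor beads, 10 µg/mL apiece, read by AlphaScreen after 30 min at room temperature.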
An asterisk follows results filed as active; ! = a repeat was not active; [ ] = dose if it differs, or a comment. This excerpt belongs to a sample that is enriched for hits.

Screening Cn1c(NCCc2ccncc2)nc2cc(-c3cccc(C(F)(F)F)c3)sc2c1=O returned AMA1-RON2 inh 2%.
COc1cc(/C=N/Nc2ccccn2)ccc1O was read as Lassa entry inh inconclusive, Cycloheximide cs 49*, Marburg entry inh inconclusive, Shiga toxin inh 74* and AMA1-RON2 inh 23%.
COc1ccc(S(=O)(=O)Nc2ccc3c(c2)C(=O)N([C@H](C)CO)C[C@H](C)[C@@H](CN(C)S(=O)(=O)c2c(C)noc2C)O3)cc1 was read as AMA1-RON2 inh 5%.
Screening Clc1ccc(Nc2nc(NCCN3CCOCC3)nc(N3CCOCC3)n2)cc1 returned Lassa entry inh inconclusive, Cycloheximide cs -2, Marburg entry inh 2.8µM*, Shiga toxin inh -1 and AMA1-RON2 inh -4%.
For Cc1cc(C)n(C(=O)c2c([N+](=O)[O-])cnn2C)n1 the results were Lassa entry inh inconclusive, Cycloheximide cs -2, Marburg entry inh 21%, Shiga toxin inh -7 and AMA1-RON2 inh 15%.
For O=C(Nc1cnn(C23CC4CC(CC(C4)C2)C3)c1)c1cnn2cccnc12 the results were Lassa entry inh inconclusive, Cycloheximide cs 64*, Marburg entry inh -10%, Shiga toxin inh 90* and AMA1-RON2 inh -5%.
Screening CCOC(=O)c1cc(-c2ccc(OC)cc2)n[nH]1 returned Cycloheximide cs 69*, Shiga toxin inh 101* and AMA1-RON2 inh 1%.
Screening Cc1ccc(/C=N/n2c(-c3ccc(Cl)cc3)n[nH]c2=S)s1 returned Lassa entry inh inconclusive, Cycloheximide cs -2, Marburg entry inh inconclusive, Shiga toxin inh -5 and AMA1-RON2 inh 23%.
For O=C(CSc1ccc2nnc(-c3cccnc3)n2n1)Nc1ccccc1F the results were AMA1-RON2 inh 8%.
`COC(=O)C1=C(C)N(c2cccc(C)c2)C(=O)/C1=C\c1cccs1` gave Lassa entry inh -3%, Cycloheximide cs 8, Marburg entry inh 2.8µM*, Shiga toxin inh -22 and AMA1-RON2 inh inconclusive.
COC(=O)C[C@H]1SC(=O)NC1=O was read as Marburg entry inh 0%.
`CCCCC(=O)NC(c1ccc(Cl)cc1Cl)c1ccc2cccnc2c1O` (stereo not given) gave Lassa entry inh 7.1µM*, Cycloheximide cs 7, Marburg entry inh inconclusive, Shiga toxin inh 6 and AMA1-RON2 inh 109%.
O=C(/C=C/c1ccco1)Nc1ccccc1N1CCCCC1 was read as Cycloheximide cs 24*, Shiga toxin inh 92* and AMA1-RON2 inh -25%.
`Clc1ccc2nc(N3CCCCC3)[nH]c2c1` gave Lassa entry inh -26%, Cycloheximide cs 37*, Marburg entry inh -22%, Shiga toxin inh 80* and AMA1-RON2 inh 0%.
`Nc1ccc(C23CC4CC(CC(O)(C4)C2)C3)cc1` gave Lassa entry inh 2%, Cycloheximide cs 28*, Marburg entry inh inconclusive, Shiga toxin inh 24 and AMA1-RON2 inh 21%.
`C(=N\Nc1ccc2ccccc2n1)/c1ccc2c(c1)OCCO2` gave Cycloheximide cs -2, Shiga toxin inh -4 and AMA1-RON2 inh 57%.
Screening CCOC(=O)c1cc(NC(=O)c2ccoc2C)cc(C(=O)OCC)c1 returned Lassa entry inh 7%, Cycloheximide cs 17*, Marburg entry inh -12%, Shiga toxin inh 19 and AMA1-RON2 inh 25%.
`Cc1ccc(NC(=O)CCSc2nnc(-c3ccco3)o2)cc1` gave Lassa entry inh 5%, Cycloheximide cs 1, Marburg entry inh -13%, Shiga toxin inh 4 and AMA1-RON2 inh -5%.
Screening Cc1cccc(C)c1NC(=O)CNC(=O)c1cccc(S(=O)(=O)NCc2cccs2)c1 returned AMA1-RON2 inh -7%.
Cc1ccccc1OCC(=O)Nc1ccc(S(=O)(=O)N(Cc2ccccc2)c2ccccc2)cc1 was read as Lassa entry inh 1%[46.1 µM] and Marburg entry inh inconclusive.
Cc1ccc(NC(=S)NNC(C)(C)C)cc1 was read as Lassa entry inh 1%, Cycloheximide cs 34*, Marburg entry inh inconclusive, Shiga toxin inh 41* and AMA1-RON2 inh 18%.
For O=C(Nc1cccc(-c2ccc(N3CCCCC3)nn2)c1)C(F)(F)F the results were Cycloheximide cs -14, Shiga toxin inh -16 and AMA1-RON2 inh 4%.
`CCCNC[C@H](O)COc1ccccc1C(=O)CCc1ccccc1` gave Marburg entry inh 7.1µM*.
Screening O=c1[nH]c(=S)[nH]c(O)c1N=Nc1ccc(SC(F)F)cc1 returned Lassa entry inh 4µM*, Cycloheximide cs 33*, Marburg entry inh inconclusive, Shiga toxin inh 25 and AMA1-RON2 inh 90%.
`Cc1cc(C)cc(NC(=O)CN2C(=O)c3ccccc3Sc3ccc(C(=O)N4CCCC4)cc32)c1` gave Lassa entry inh -17%[46.1 µM].
Cc1cc(=O)[nH]c(SCC(=O)Nc2nc(-c3ccccc3)cs2)n1 was read as Lassa entry inh -28%, Cycloheximide cs -3, Marburg entry inh 15%, Shiga toxin inh 19 and AMA1-RON2 inh -1%.
Cc1cccc(-c2cnn(-c3ccccc3)c2N)c1 was read as Cycloheximide cs 44*, Shiga toxin inh 101* and AMA1-RON2 inh 0%.
O=C(NNC(=O)c1ncc(Cl)c(Cl)c1Cl)c1ccc(F)cc1 was read as Cycloheximide cs 10, Shiga toxin inh 2 and AMA1-RON2 inh 143%.
Screening Cc1cccc(Nc2nc(-c3sc(C)nc3C)cs2)c1 returned Lassa entry inh inconclusive, Cycloheximide cs 29*, Marburg entry inh inconclusive, Shiga toxin inh 50* and AMA1-RON2 inh inconclusive.
`CCc1nnc2n1N=C(c1ccc(-c3ccc(Cl)cc3Cl)o1)CS2` gave Marburg entry inh 0%.
COc1ccc(NC(=O)CN(C)C(=O)c2ccc(S(=O)(=O)Nc3ccccc3F)cc2)cc1 was read as Lassa entry inh -2%, Marburg entry inh inconclusive and AMA1-RON2 inh 14%.
`C/C(=N\NC(=O)c1c[nH]c2ccccc12)c1ccc(C)o1` gave Lassa entry inh -7%, Cycloheximide cs 3, Marburg entry inh inconclusive, Shiga toxin inh 12 and AMA1-RON2 inh 59%.
Screening CCS(=O)(=O)N1CC(=O)N(c2ccc(C)c(C)c2)C(C)(C(=O)NC2CCCCC2)C1 (stereo not given) returned Lassa entry inh 11%[46.1 µM].
`O=C(COc1coc(CN2CCCc3ccccc32)cc1=O)Nc1ccc([N+](=O)[O-])cc1` gave Lassa entry inh 22%, Marburg entry inh -7%[46.1 µM] and AMA1-RON2 inh -5%.
CCc1nc(SCc2ccc(F)cc2)n[nH]1 was read as Lassa entry inh -1%[46.1 µM], Cycloheximide cs 31*, Marburg entry inh 0%[46.1 µM], Shiga toxin inh 88* and AMA1-RON2 inh 0%.
For O=C(CSc1nc2ccccc2c(=O)n1NC(=O)c1ccccc1)c1ccccc1 the results were Lassa entry inh inconclusive, Cycloheximide cs 41*, Marburg entry inh -1%, Shiga toxin inh 74* and AMA1-RON2 inh -15%.
Screening CCn1nnc(NC(=O)c2sc3ccccc3c2Cl)n1 returned Lassa entry inh inconclusive, Cycloheximide cs 42*, Marburg entry inh inconclusive, Shiga toxin inh 66* and AMA1-RON2 inh 10%.

High-throughput results: PubChem, National Center for Advancing Translational Sciences (NCATS)
